Assay [1] has as its target Luciferin 4-monooxygenase (Photinus pyralis) (UniProt P08659). Put plainly: Biochemical firefly luciferase enzyme assay for NPC (AID 624030). Also: potency is read from the fitted curve at half-maximal effect; nearly all actives have a fitted effect of over 70% in size. The method in brief:
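Purified P. pyralis luciferase at 10 nM in 50 mM Tris Acetate (final), luminescence read within 5 minutes of enzyme addition to compounds. Activity normalised to PTC124 versus DMSO; concentration-response curves classed by r2, magnitude and activity.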

The nature of assay [2]: S16 Schwann cell viability assay (CellTiter-Glo assay) (AID 624031).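 Also: native untransfected S16 rat Schwann cells; nearly all actives have a fitted effect of over 70% in size.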 The procedure, abridged: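 Counter-screen for cytotoxicity: parental S16 rat Schwann cells lacking the PMP22 reporters, treated 24 h with compound, viability from cellular ATP by CellTiter-Glo luminescence, normalized to DMSO (0%) and no-cell wells.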
In general terms: Cellular ATP, detected with luciferase, serves as a proxy for viable cell number.

A short description of assay [3]: S16 Schwann cell PMP22 intronic element firefly luciferase assay (AID 624032). Also: nearly all actives have a fitted effect of over 30% in size. The method in brief:
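Rat S16 Schwann cells stably carrying firefly luciferase driven by a PMP22 intronic element, in 10% FBS, treated 24 h at 37 C. ONE-Glo luminescence normalized to PTC124 control and DMSO (0%); curves classed by r2, magnitude and activity.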

A short description of assay [4]: S16 Schwann cell PMP22 intronic element beta-lactamase assay (AID 624044; calls by dose curve; also: nearly all actives have a fitted effect of over 15% in size). The procedure, abridged:
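Rat S16 Schwann cells with beta-Lac driven by a PMP22 intronic element, compound-treated 24 h at 37 °C. LiveBLAzer FRET B/G read: 460 nm normalized to potassium clavulanate vs DMSO; 535 nm FRET as viability; concentration-effect curves classified.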

The test system of assay [5] is CP266. Kind of assay: qHTS profiling for inhibitors of Plasmodium falciparum proliferation (AID 504749). Also: nearly all actives have a fitted effect of over 60% in size. Conditions: P. falciparum in erythrocytes, SYBR Green DNA, 72 h; series mostly up to 28.7 µM. The method in brief: (§1)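 P. falciparum-infected erythrocytes (0.3% parasitemia, 2.5% hematocrit) incubated with compound 72 h at 37 C, 5% CO2. Parasite DNA detected by SYBR Green after lysis, overnight at room temperature; normalised to 0.29 uM artemisinin and DMSO.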
On the technique in general: Quantitative high-throughput screening tests each substance at several concentrations.

The test system of assay [6] is CP286. Described as above. Conditions: P. falciparum in erythrocytes, SYBR Green DNA, 72 h; series mostly up to 28.7 µM. The method in brief:
as §1

Assay [7] has as its system CP297. Described as above. Conditions: P. falciparum in erythrocytes, SYBR Green DNA, 72 h; series mostly up to 28.7 µM. The method in brief: as §1
Assay [8] concerns ICS. The description is as above. Conditions: P. falciparum in erythrocytes, SYBR Green DNA, 72 h; series mostly up to 28.7 µM. The method in brief: as §1
Assay [9] has as its system JCK. The assay is described as above. Conditions: P. falciparum in erythrocytes, SYBR Green DNA, 72 h; series mostly up to 28.7 µM. The procedure, abridged:
as §1

Assay [10] can be described thus: Validation of Assay for Modulators of Lamin A Splicing (AID 1459; active = well fitted curve in the direction sought with a large enough effect in the signal ratio; the % refers to the signal ratio;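 also: cells exposed to compound for two days before reading; ratio rise marks activators and ratio drop marks inhibitors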). The procedure, abridged:
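S3 HeLa cells stably expressing a lamin A-EGFP splicing minigene and DsRed2 were seeded at 600 cells/well in Opti-MEM with 2% FBS, pin-dosed, and incubated 48 hrs at 37 °C, 5% CO2. Laser-scanning cytometry (488 nm) gave GFP/RFP total intensity ratio.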

Assay [11] deals with DNA repair nuclease/redox regulator APEX1 (Homo sapiens) (UniProt P27695). Put plainly: qHTS Validation Assay for Inhibitors of the Human Apurinic/apyrimidinic Endonuclease 1 (APE1) (AID 1705; also: potency is read from the fitted curve at half-maximal effect). The method in brief:
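Human APE1 was preincubated with compound for 15 min at room temperature, then 50 nM (final) THF-abasic double-stranded DNA substrate bearing 5'-TAMRA and 3'-BHQ-2 was added. Incision-driven fluorescence rise (ex 525/em 598 nm) was read kinetically.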

Assay [12] can be described thus: Counterscreen for APE1 Inhibitors: Fluorescent Dye Displacement Validation Assay (AID 1707). The method in brief:
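Compounds are scored by their ability to displace Thiazole Orange (250 nM) from a 50 nM TAMRA-tagged duplex bearing a tetrahydrofuran abasic site. Buffer is 50 mM Tris-HCl pH7.5, 50mM NaCl, 2 mM MgCl2, 0.01% Tween-20.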
In general terms: A counterscreen serves to expose hits that act by an unwanted route or on another target.

Assay [13] is described as follows: qHTS for differential inhibitors of proliferation of Plasmodium falciparum line W2 (AID 1883).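 Also: potency is read from the fitted curve at half-maximal effect; parasites grown with compound for 72 h before lysis and staining.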 Conditions: Potency: Plasmodium falciparum W2 proliferation inhibition.
The target of assay [14] is ATP-dependent DNA helicase Q1 (Homo sapiens) (UniProt P46063). Put plainly: qHTS Validation Assay for Inhibitors of RecQ-Like Dna Helicase 1 (RECQ1) (AID 2353). The procedure, abridged: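 50 nM RECQ1T1 preincubated 15 min with compound in Tris pH 8.0 buffer with MgCl2, DTT, Tween-20 and 2.5 ug/ml poly(dI-dC); started with 200 nM TAMRA/BHQ-2 forked duplex and 2 mM ATP. Unwinding read as fluorescence (525/598 nm), two reads 2 h apart.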
ATP-dependent DNA helicase Q1 (Homo sapiens), sequence (P46063 whole entry, looked up): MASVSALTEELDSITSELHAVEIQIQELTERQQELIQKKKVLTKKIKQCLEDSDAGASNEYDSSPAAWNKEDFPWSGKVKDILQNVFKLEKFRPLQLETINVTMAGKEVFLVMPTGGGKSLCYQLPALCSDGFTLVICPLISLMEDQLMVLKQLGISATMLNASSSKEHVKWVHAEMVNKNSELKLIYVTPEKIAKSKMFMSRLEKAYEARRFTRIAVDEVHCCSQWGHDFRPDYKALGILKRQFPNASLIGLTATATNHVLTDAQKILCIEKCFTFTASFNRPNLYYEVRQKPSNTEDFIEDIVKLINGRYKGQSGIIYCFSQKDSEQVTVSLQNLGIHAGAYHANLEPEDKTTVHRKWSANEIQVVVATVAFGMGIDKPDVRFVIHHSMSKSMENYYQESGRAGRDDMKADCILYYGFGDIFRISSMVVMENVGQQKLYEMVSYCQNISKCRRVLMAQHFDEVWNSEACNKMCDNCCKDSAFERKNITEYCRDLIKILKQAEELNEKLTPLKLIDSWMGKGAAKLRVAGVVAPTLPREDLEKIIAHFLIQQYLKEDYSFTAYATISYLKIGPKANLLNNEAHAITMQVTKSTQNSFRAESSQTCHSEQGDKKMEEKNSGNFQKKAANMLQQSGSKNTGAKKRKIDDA

Assay [15] can be described thus: Validation screen for small molecules that induce DNA re-replication in MCF 10A normal breast cells (AID 463097). Also: nearly all actives have a fitted effect of over 60% in size. The method in brief: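 Readout: Hoechst nuclear fluorescence intensity, 405 ex / 500-530 em, by scanning plate imager; re-replication scored as increase in nuclei with elevated DNA content. Cells exposed to compound 48 hr, 37 C, 5% CO2 beforehand.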
Assay [16] in a line: Quantitative high throughput screen for delayed death inhibitors of the malarial parasite plastid, 96 hour incubation (AID 488745).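 Also: luciferase-expressing P. falciparum in erythrocytes at 2% hematocrit and 0.1% parasitemia; nearly all actives have a fitted effect of over 70% in size.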 The procedure, abridged: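 Infected erythrocytes were added to compound in Albumax-supplemented RPMI 1640 at 0.1% parasitemia and 2% hematocrit (final), incubated 96 h at 37 C under 5% CO2, then luciferase reagent was added and luminescence measured.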

The nature of assay [17]: Quantitative high throughput screen for delayed death inhibitors of the malarial parasite plastid, 48 hour incubation (AID 488752). Also: nearly all actives have a fitted effect of over 65% in size. The procedure, abridged: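 Readout is firefly luciferase luminescence from a reporter integrated into the parasite genome, with lower signal taken as inhibited growth. Infected red cells (0.1% parasitemia, 2% hematocrit final) are cultured with compound for one 48 h cycle at 37 C.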

Assay [18] deals with Galactokinase (Homo sapiens) (UniProt P51570). Kind of assay: qHTS Validation Assay for Inhibitors of Human Galactokinase (GALK) (AID 493189). The method in brief:
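GALK (5 nM) with 35 uM ATP and 100 uM galactose in HEPES pH8.0, MgCl2, NaCl, DTT, BSA; 1 h at room temperature. Residual ATP read by Kinase-Glo Plus luminescence after 10 min.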

Assay [19] in a line: Validation screen for small molecules that induce DNA re-replication in SW480 colon adenocarcinoma cells (AID 504364). The method in brief:
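250 cells/well; compound pinned in; 48 hr, 37 C, 5% CO2; Hoechst added, 40 min; nuclear fluorescence imaged, 405 ex / 500-530 em; re-replication scored as increase in high-intensity nuclei.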

Assay [20] deals with Voltage-gated inwardly rectifying potassium channel KCNH2 (Homo sapiens) (UniProt Q12809). Put plainly: qHTS Assay for Small Molecule Inhibitors of the Human hERG Channel Activity (AID 588834).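 Also: top concentration of the series differs between compounds; lower thallium flux fluorescence means stronger hERG block; nearly all actives have a fitted effect of over 50% in size.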 The procedure, abridged:
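U2OS cells transduced with hERG via BacMam (MOI ~100), plated 2000/well, loaded with FluxOR thallium dye, compound ~10 min, then stimulation buffer; fluorescence decrease read kinetically; AC50 from Hill fits.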

Inconclusive results are not listed. Activity calls are given as the source filed them. Unless noted, calls follow the shape of the dose curve; as a rule, active = well fitted curve in the direction sought with a large enough effect; inconclusive = small, poorly fitted or top-dose-only effect, or another doubt; inactive = no such curve, though single readings can be large; an effect the other way counts as inactive or inconclusive.

The record followed here is PubChem BioAssay (NCATS).

Voltage-gated inwardly rectifying potassium channel KCNH2 (Homo sapiens), sequence (Q12809 whole entry, looked up): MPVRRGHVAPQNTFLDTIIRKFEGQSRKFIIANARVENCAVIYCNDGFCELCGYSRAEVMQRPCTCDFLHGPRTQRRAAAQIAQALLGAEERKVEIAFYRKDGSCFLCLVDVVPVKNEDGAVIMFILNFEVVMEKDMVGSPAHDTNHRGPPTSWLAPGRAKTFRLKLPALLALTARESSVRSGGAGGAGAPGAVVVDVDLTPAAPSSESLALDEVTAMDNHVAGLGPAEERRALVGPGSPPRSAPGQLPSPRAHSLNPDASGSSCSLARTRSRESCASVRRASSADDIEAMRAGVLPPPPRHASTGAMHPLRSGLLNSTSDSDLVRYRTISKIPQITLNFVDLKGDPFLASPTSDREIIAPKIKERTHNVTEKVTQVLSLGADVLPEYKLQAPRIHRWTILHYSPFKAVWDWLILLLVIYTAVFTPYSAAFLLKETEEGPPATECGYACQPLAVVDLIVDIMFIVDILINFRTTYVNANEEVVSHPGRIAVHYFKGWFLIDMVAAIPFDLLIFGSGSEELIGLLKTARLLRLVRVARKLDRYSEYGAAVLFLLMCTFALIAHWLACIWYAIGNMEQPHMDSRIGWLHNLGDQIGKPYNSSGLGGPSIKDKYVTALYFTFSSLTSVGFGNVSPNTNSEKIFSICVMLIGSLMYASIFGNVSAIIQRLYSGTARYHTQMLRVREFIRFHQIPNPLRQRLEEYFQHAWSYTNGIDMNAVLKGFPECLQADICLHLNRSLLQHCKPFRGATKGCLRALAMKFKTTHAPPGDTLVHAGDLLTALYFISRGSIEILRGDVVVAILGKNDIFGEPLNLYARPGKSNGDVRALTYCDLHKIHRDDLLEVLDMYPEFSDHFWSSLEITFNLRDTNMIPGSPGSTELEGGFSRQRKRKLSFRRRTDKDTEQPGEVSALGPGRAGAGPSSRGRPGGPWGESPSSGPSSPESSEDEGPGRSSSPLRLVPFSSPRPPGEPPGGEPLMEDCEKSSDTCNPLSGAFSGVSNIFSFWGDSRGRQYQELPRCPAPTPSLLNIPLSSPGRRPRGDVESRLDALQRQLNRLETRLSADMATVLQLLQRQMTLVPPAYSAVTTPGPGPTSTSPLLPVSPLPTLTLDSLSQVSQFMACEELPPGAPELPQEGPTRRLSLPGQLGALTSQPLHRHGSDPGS
DNA repair nuclease/redox regulator APEX1 (Homo sapiens), sequence (P27695 whole entry, looked up): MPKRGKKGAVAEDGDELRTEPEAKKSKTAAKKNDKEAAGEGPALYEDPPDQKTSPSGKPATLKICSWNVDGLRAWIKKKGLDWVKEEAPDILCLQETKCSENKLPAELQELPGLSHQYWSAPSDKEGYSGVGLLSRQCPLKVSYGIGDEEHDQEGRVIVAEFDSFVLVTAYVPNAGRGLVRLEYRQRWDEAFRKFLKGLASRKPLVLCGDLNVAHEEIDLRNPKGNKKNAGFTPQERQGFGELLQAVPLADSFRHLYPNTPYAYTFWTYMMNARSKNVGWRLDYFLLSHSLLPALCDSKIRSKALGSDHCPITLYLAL
Luciferin 4-monooxygenase (Photinus pyralis), sequence (P08659 whole entry, looked up): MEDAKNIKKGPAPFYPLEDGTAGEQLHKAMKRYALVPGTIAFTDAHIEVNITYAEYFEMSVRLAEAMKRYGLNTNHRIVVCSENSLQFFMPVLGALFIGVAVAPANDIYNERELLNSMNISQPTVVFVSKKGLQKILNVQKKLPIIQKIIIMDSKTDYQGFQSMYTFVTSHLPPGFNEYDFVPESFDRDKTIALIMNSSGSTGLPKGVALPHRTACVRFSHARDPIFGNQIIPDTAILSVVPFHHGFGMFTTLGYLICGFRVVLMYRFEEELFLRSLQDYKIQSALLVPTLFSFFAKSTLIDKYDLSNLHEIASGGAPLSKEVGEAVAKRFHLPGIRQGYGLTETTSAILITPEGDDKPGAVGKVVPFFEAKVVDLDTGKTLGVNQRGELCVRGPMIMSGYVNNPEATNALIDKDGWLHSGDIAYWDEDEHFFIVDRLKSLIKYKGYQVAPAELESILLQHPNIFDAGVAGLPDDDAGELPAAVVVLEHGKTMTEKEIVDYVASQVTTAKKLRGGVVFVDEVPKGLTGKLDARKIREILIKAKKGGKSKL
Galactokinase (Homo sapiens), sequence (P51570 whole entry, looked up): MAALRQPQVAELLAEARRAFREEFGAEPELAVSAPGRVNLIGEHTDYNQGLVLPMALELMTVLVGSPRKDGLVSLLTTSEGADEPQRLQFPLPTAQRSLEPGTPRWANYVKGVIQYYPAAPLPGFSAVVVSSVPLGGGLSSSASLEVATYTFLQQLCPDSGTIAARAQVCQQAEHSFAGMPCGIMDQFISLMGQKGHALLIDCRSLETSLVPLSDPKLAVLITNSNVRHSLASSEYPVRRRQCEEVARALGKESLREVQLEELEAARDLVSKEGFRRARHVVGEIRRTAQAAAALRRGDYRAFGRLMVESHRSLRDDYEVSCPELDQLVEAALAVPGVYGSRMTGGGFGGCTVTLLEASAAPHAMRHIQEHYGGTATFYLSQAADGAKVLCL

For the compound `CC(/C=C1\SC(=S)N(CC(=O)O)C1=O)=C\c1ccccc1`, in assay [1], the Potency is 6.42 µM (active). The compound was called inactive in assay [2] and in assay [4]. For the same compound, the Potency result in assay [3], in [5], in [6], in assay [7], in [8] and in [9] was “inactive” throughout.
As to `C[C@H]1CC2[C@@H]3CCC4=CC(=O)C=C[C@]4(C)[C@@]3(F)[C@@H](O)C[C@]2(C)[C@@]1(O)C(=O)CO` (stereo not given in full), the result in assay [10], in assay [15], in [18] and in [19] was inactive. Besides, the Potency in assay [11] was 39.8 µM (active); in assay [13], 10 µM (active). Besides, the Potency result in assay [12], in [14], in [16], in [17] and in assay [20] was “inactive” in each case.
